Screens deposited in PubChem by National Center for Advancing Translational Sciences (NCATS).
A selection: hits, their analogues and other compounds. The true share with any hit is near 2.4%.
POLK inh: blocks human DNA polymerase kappa activity; Q9UBT6; Potency, µM (highest dose often 107 µM), without a hit: at the top dose activity, negative = inhibition, usual class: inhibitors; hit rate 0.53% among 400,000; purified Pol kappa, fluorescent DNA synthesis assay, 10 min; further: on the % scale 0 is the no-effect control and ±100 the full control effect
Target sequence (Q9UBT6 whole entry, looked up): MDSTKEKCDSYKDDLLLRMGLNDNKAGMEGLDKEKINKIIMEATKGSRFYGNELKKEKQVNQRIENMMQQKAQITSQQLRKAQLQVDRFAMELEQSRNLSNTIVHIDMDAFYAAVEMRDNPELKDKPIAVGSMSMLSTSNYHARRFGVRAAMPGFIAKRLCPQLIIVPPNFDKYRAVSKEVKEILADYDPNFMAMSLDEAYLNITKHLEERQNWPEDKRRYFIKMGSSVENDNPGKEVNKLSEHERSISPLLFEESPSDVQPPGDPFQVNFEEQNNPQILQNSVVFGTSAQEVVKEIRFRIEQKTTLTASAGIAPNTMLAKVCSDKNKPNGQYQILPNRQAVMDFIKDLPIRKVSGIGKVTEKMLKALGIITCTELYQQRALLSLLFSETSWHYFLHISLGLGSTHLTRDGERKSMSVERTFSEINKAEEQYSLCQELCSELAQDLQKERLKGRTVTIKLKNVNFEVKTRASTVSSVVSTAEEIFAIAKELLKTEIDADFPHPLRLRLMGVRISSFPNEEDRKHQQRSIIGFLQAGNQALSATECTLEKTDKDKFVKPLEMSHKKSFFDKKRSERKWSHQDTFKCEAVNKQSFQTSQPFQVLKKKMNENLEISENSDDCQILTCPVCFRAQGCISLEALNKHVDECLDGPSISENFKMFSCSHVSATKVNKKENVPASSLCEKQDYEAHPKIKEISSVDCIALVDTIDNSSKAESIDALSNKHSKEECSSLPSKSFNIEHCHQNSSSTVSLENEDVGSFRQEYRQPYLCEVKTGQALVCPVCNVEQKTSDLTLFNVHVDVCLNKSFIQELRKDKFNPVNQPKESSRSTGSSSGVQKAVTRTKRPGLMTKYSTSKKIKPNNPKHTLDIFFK
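50 nM final substrate added after 15 min RT preincubation of 10 nM Pol kappa with compound; fluorescence read at 0 and 10 min.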
Pol beta inh: DNA polymerase beta (human) inhibition | P06746 | Pol beta primer extension/strand displacement, fluorescence kinetic | Potency, µM (highest dose often 114 µM), for inactives: at the highest dose activity change, negative = inhibition, most hits filed as inhibitors | hit rate 1.3% among 340,000 | AID 485314; further: on the % scale 0 is the no-effect control and ±100 the full control effect
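10 nM enzyme + cpd, 15 min RT; start with substrate 50 nM final; read 0 min and after 10 min RT. Corrected, normalized data; 4-parameter Hill curve fit.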
POLI inh: DNA polymerase iota (human) inhibition; Q9UNA4; Pol iota fluorescent replication assay, 10 min; Potency, µM (highest dose often 115 µM), for inactives: at the highest dose activity, negative = inhibition, actives largely listed as inhibitors; hit rate 1% among 390,000; AID 588590
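Pol iota at 10 nM preincubated 15 min with compounds at room temperature; reaction started with fluorescent substrate, 50 nM final. Fluorescence read kinetically at 0 and 10 min; buffer-only wells as negative control.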
WRN inhibitor: blocks human WRN helicase; Q14191; WRN helicase unwinding, fluorescent forked duplex, kinetic; Potency, µM (highest dose often 114 µM), without a hit: at the highest dose activity change, negative = inhibition, usual class: inhibitors; hit rate 0.46% among 360,000; further: on the % scale 0 is the no-effect control and ±100 the full control effect; nearly all actives have a fitted effect of over 55% in size
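WRN at 20 nM final preincubated with compound 15 min at room temperature; reaction started with 100 nM fluorophore/quencher forked duplex oligonucleotide and 2 mM ATP final. Unwinding followed kinetically by red fluorescence (ex 525, em 598 nm).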
FEN1 inh: inhibitors of human flap endonuclease 1. hit rate 0.35% among 390,000. P39748. Potency, µM (top dose mostly 114 µM), for the others: top-dose activity change, negative = inhibition, actives largely listed as inhibitors. Recombinant FEN1 flap cleavage, fluorescence, 15 min; further: on the % scale 0 is the no-effect control and ±100 the full control effect; nearly all actives have a fitted effect of over 65% in size
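In this screen, 50 nM flap DNA substrate was added to 10 nM FEN1 pretreated with compound for 15 min at room temperature; cleavage was followed with reads at 0 and 15 min, and Hill fitting gave concentration–response parameters.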
POLH inh: inhibitors of human DNA polymerase eta | Q9Y253 | AID 588591 | hit rate 1.2% among 390,000 | recombinant Pol eta, fluorescent DNA replication assay | Potency, µM (series often up to 114 µM), for inactives: at the top dose activity change, negative = inhibition, actives largely listed as inhibitors; further: on the % scale 0 is the no-effect control and ±100 the full control effect
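Pol eta at 10 nM preincubated with compounds 15 min at room temperature; reaction started with fluorescent substrate (50 nM final) and read kinetically at 0 and 10 min.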
Active calls of the source: *; ? = inconclusive; nt = no result shown; [ ] = another dose, or the depositor's remark. The call rests on the fitted dose curve; in most records, active means well fitted curve in the direction sought with a large enough effect; inconclusive means small, poorly fitted or top-dose-only effect, or another doubt; inactive means no such curve, though single readings can be large; an effect the other way counts as inactive or inconclusive. Potency means the concentration at half of the fitted maximal effect.

SMILES	POLK inh	Pol beta inh	POLI inh	WRN inhibitor	FEN1 inh	POLH inh
C[C@H](CO)N1C[C@H](C)[C@@H](CN(C)C(=O)NC2CCCCC2)Oc2ccc(NC(=O)Cc3ccccc3)cc2C1=O	3%	nt	11%	5%	1%	-12%
CC1=NN(c2cc(Cl)c(S(=O)(=O)O)cc2Cl)C(=O)C1	?	nt	?	-18%	-16%	22µM*
O=C(CCCN1C(=O)/C(=C\c2ccco2)SC1=S)Nc1ccc2ccccc2c1	-13%	20µM*	215%	0%	-4%	?
COc1ccc(-c2cc(C(=O)OCC(=O)c3c(N)n(C)c(=O)n(C)c3=O)c3ccccc3n2)cc1	0%	-1%	33%	0%	8%	-4%
CCOC(=O)COc1ccc(Br)cc1/C=C/c1[nH]c(=O)[nH]c(=O)c1[N+](=O)[O-]	-9%	56µM*	?	-6%[11.6 µM]	?	45µM*
Nc1cc2nc3ccccc3oc-2cc1=O	45µM*	25µM*	20µM*	-1%[11.6 µM]	?	?
N#Cc1c(Nc2ccccc2)sc(C(=O)c2ccccc2)c1N	-21%	-1%	5%	-10%	-6%	-9%
COc1ccc(S(=O)(=O)c2c(N)n(Cc3ccco3)c3nc4ccccc4nc23)cc1	25µM*	?	7.9µM*	35µM*	?	7.9µM*
Cc1nc2ccc(Cl)cn2c1[N+](=O)[O-]	nt	nt	nt	-1%	nt	-8%
CC1C(=O)N(Cc2cn(Cc3ccco3)nn2)CCS(=O)(=O)N1Cc1ccc(-c2ccncc2)cc1 (configuration not stated)	nt	nt	nt	2%[11.6 µM]	nt	50µM*
COc1ccc(NC(=O)/C=C/c2ccc(Br)o2)cn1	79µM*	11µM*	16µM*	?	-24%	50µM*
O=C(NN1C(=O)c2ccc(-c3ccc4c(c3)C(=O)N(NC(=O)c3cccnc3)C4=O)cc2C1=O)c1cccnc1	-18%	?	50µM*	-32%	-1%	50µM*
CCOC(=O)c1cccc(NC(=O)C(CC(C)C)N2Cc3ccccc3C2=O)c1 (configuration not stated)	-7%	-5%	?	nt	-17%	-24%
CC1(Cc2ccc(F)cc2)C(=O)Nc2ccc(-c3cccnc3)cc21 (configuration not stated)	nt	nt	nt	2%	nt	nt
COc1cc2nc(N(C)C)nc(N)c2cc1OC	-8%	45µM*	?	-21%	?	5%
CC(C)C1=CC2=CC[C@@H]3[C@](C)(CCC[C@@]3(C)C(=O)O)[C@H]2CC1	-4%[60.1 µM]	nt	nt	nt	nt	nt
CCCCCCCCCCCCCCCC[n+]1ccc(C)c2ccccc21	-20%	nt	-2%	nt	79µM*	nt
O=C(COc1ccccc1F)Nc1ccc(S(=O)(=O)NCc2ccco2)cc1	-8%	-3%	7%	-2%	1%	-11%
Cc1cc(/C=N/Nc2ccc([N+](=O)[O-])cn2)c(C)n1-c1ccccc1	-12%	-1%	24%	-12%	-2%	-14%
CC(=O)c1ccc(NC(=O)CCc2c(C)nc3cc(-c4ccc(Cl)cc4)nn3c2C)cc1	-6%	1%	-2%	nt	14%	-2%
NC(=O)CSc1nnc(-c2ccco2)n1-c1ccccc1	-1%	-9%	-10%	5%	14%	-17%
CCOc1ccc(NS(=O)(=O)c2ccc3[nH]cc(C(=O)N4CCCC4)c(=O)c3c2)cc1	-29%	-1%	-20%	nt	14%	5%
COc1cccc(-c2cc(=O)c3cc(NC(=O)c4cccnc4)ccc3[nH]2)c1	-7%[60.1 µM]	nt	nt	nt	nt	nt
COc1ccc(NC(=O)c2cc(-c3cc(C)cc(F)c3)n[nH]2)cc1OC	nt	nt	nt	-5%	nt	nt
COc1ccc(-c2nnc(SCC(=O)Nc3cccc(F)c3)s2)cc1	-13%[60.1 µM]	35µM*	-10%	nt	18%	-6%
SMILES	POLK inh	Pol beta inh	POLI inh	WRN inhibitor	FEN1 inh	POLH inh
N#Cc1sc2nc(-c3ccccc3)cc(-c3ccco3)c2c1N	50µM*	40µM*	0.79µM*	35µM*	?	8.9µM*
O=C(NCc1ccccc1Cl)c1ccc2nc([C@H]3C[C@H](O)[C@@H](CO)O3)[nH]c2c1	nt	nt	nt	6%	nt	nt
COc1ccc(N2CCN(C(=O)COc3ccc4ccccc4c3)CC2)cc1	-6%	8%	8%	3%	9%	5%
CN(C)CCCN1C(=O)c2cccc3c(Br)ccc(c23)C1=O	-6%	?	?	10%	18µM*	-2%
O=S(=O)(c1ccc2ccccc2c1)N1CCCCCC1	4%	-27%	90%	3%[57.1 µM]	-6%	-8%
CC(C)=CCC/C(C)=C/CC/C(C)=C/CSCC(=O)O	2%[19.4 µM]	nt	nt	nt	nt	nt
CCNc1ccc(S(=O)(=O)N(C)C)cc1NCC(=O)Nc1ccc(F)c(Cl)c1	-10%	-26%	89µM*	-12%[57.1 µM]	-5%	-17%
CCOC(=O)[C@]12CCC=C1N(Cc1ccc3c(c1)OCO3)C(=O)[C@H](CC(=O)N1CCCCC1)C2	nt	nt	nt	-11%	nt	nt
CCc1ccccc1NC(=O)CSc1nnc(-c2cc(OC)c(OC)c(OC)c2)o1	-21%	?	45%	nt	16%	-19%
Cc1c(NC(=O)Nc2cccc(C(F)(F)F)c2)sc2nc3n(c(=O)c12)CCC(C)CC3 (configuration not stated)	14%	32%	14%	nt	-4%	-2%
O=C(/C=C/c1ccccc1Cl)c1cccnc1	-1%	-5%	40µM*	?	-14%	1%
CCN(CC)c1ccc(/C=C2\C(=O)N(c3nnc(C)c(=O)[nH]3)N=C2C)cc1	-4%	39%	3.2µM*	-12%[11.6 µM]	-10%	?
CC1(C)CC(=O)c2c(oc3ccc(NS(=O)(=O)c4cccc5cccnc45)cc23)C1	-7%	0%	-13%	-4%	1%	-12%
CC1(C)OC(=O)C2(Cc3cc(C(F)(F)F)ccc3N3CCCCC32)C(=O)O1 (configuration not stated)	-8%	nt	37%	nt	-6%	nt
CCOc1ccccc1NC(=O)CSc1nc2c(sc3ccccc32)c(=O)n1CCCC(=O)NC1CCCC1	-8%	-2%	1%	nt	13%	2%
Cc1cn2c(=O)cc(COC(=O)c3cccc(NC(=O)COc4ccccc4)c3)nc2s1	-8%[60.1 µM]	1%	6%	nt	14%	-4%
C=CCNC(=O)CN1CCC(O)(c2ccc(F)cc2)CC1	-10%[60.1 µM]	-2%	100µM*	-4%[57.1 µM]	2%	-13%
CCOc1ccccc1N(C)C(=O)Cn1cnc2sc(C)c(S(=O)(=O)N3CCC(C)CC3)c2c1=O	5%	16%	-9%	nt	-3%	-4%
O=C(NCC(c1ccc2c(c1)OCO2)N1CCOCC1)C(=O)Nc1ccccc1 (configuration not stated)	-8%[60.1 µM]	18%	18µM*	nt	-8%	0%
O=C(O[C@@H]1Cc2c(O)cc(O)cc2OC1c1ccc(O)c(O)c1)c1cc(O)c(O)c(O)c1 (some centres not stated)	0.18µM*	nt	nt	nt	nt	nt
CC(=O)Oc1cc(OC(C)=O)c2c(=O)cc(-c3ccc(OC(C)=O)c(OC(C)=O)c3)oc2c1	8.9µM*	nt	nt	nt	nt	nt
Cc1ccc(NC(=O)Cn2cc(C(=O)c3ccco3)c3ccccc32)cc1	-3%[60.1 µM]	11µM*	79µM*	nt	18%	-5%
Cc1cccc2c1-c1sc(C(=O)Nc3cccc([N+](=O)[O-])c3C)cc1CO2	-9%	0.2µM*	7%	-3%	-9%	-6%
